These results are taken from PubChem BioAssay AID1851 (National Center for Advancing Translational Sciences (NCATS), 2009).

SMILES strings stand for the structures. Where “and” joins values, the source holds several entries; their conditions need not be identical. Equal entries are not always repeated. The whole screen tested about 16,000 compounds, of which about 4,000 (25%) were called active. Another 26% or so got no clear call; they are omitted. Only a sample is shown. Unmarked numbers belong to inactive results. The call rests on the fitted dose curve; in most records, active means well fitted curve in the direction sought with a large enough effect; inconclusive means small, poorly fitted or top-dose-only effect, or effect the other way; inactive means no such curve, though single readings can be large or run the other way.
On the % scale 0 is the no-effect control and ±100 the full control effect.

The experiment deals with Cytochrome P450 2C9 (Homo sapiens) (UniProt P11712). Briefly: Cytochrome panel assay with activity outcomes. As to conditions: recombinant CYP, pro-luciferin dealkylation, luminescence, p450-cyp2c9; series mostly up to 57.1 µM; activity, negative = inhibition: at the top concentration.
Chain of Cytochrome P450 2C9 (Homo sapiens) (P11712 whole entry, looked up): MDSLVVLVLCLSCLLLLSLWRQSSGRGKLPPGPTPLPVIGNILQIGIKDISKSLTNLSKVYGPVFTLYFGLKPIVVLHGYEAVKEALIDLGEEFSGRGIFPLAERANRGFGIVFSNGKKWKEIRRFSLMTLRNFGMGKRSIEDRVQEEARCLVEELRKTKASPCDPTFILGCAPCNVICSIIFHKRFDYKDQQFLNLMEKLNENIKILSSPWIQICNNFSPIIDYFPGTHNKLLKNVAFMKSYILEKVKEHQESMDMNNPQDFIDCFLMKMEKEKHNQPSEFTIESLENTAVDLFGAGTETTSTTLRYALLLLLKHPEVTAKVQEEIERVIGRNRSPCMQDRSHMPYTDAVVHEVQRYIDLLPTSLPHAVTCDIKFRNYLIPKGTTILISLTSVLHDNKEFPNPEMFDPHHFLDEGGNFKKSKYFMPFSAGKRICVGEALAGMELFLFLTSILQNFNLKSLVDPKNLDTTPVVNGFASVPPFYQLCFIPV
As for `Cc1ccccc1-c1cc(-c2ccccc2O)on1`, the AC50 (commonly the midpoint of the concentration-response curve, whichever way the signal moves) is 8.91 µM (active).
As to `CCCNC(=O)OC[C@@H]1O[C@H](CCO/N=C(\C)CCN2CCc3nc(CC)c(CC)cc3C2)C=C[C@@H]1Oc1ccc(OC)cc1`, the activity, negative = inhibition was -21.2% [at 11.4 µM].
Same read-out and setting: in the case of `Cn1cccc1C(=O)N1CCC[C@@]2(CCN(c3ccccc3)C2)C1` it was -11.1%.
For the molecule `O=C(O)/C=C\C(=O)N1Cc2cc3ccccc3nc2C1`, the activity, negative = inhibition was 10.3% [at 11.4 µM].
`O=C(O)C[C@@H]1CCCc2ccccc2[C@H]1O`: the “activity, negative = inhibition” value was 11.1%.
On to `CCNc1ncc2nc(-c3ccccc3)c(=O)n(C3CC3)c2n1`, for which the AC50 entry was “inactive”.
On the same count and under the same terms, in the case of `CC(c1ccc(Cl)cc1)n1c(-c2ccc3ccccc3n2)n[nH]c1=S` (configuration not stated) it was 2.51 µM (active).
`Cc1nc(C(=O)Nc2ccc(Cl)cc2Cl)nn1-c1cc(OC(C)C)c(Cl)cc1Cl`: the AC50 is 2.51 µM (active).
Take `O=C(/C=C/c1ccco1)NC(=S)Nc1ccc(N2CCOCC2)c(Cl)c1`: the AC50 was 4.47 µM (active).
On the same count and under the same terms, in the case of `Oc1oc(-c2ccccc2)nc1C=Nc1ccccc1` it was 8.91 µM (active).
As for `COc1ccc(/C=C2/S/C(=N/N=C3\CC4CCC3(C)C4(C)C)NC2=O)cc1` (configuration not stated), the half-maximal activity concentration (AC50) was 8.91 µM (active).
The same measure, in the same setting: the result for `Cc1ccccc1C(=O)N1CCN(c2ccc([N+](=O)[O-])c(NCc3ccco3)c2)CC1` reads 2.24 µM (active).
For the molecule `O=C(O)CNCCc1ccccc1`, the activity, negative = inhibition is 12.3% [at 11.4 µM].
Same read-out and setting: in the case of `FC(F)(F)c1ccccc1-c1cncnc1NCc1cccnc1` it was 6.26% [at 2.29 µM]; in that of `OCCNc1ncnc2nc[nH]c12`, -11.4% [at 11.4 µM]; in that of `CN(C)Cc1ccccc1-c1ccc2ncnc(N(C)C)c2c1`, 9.43% [at 2.29 µM].
Consider `C[C@]1(c2ccccc2)OC(C(=O)O)=CC1=O`, for which the “activity, negative = inhibition” value was 8.89%.
`COc1ccccc1-c1cc(NCc2cccs2)ncn1`: the activity, negative = inhibition is 17.3% [at 2.29 µM].
On the same count and under the same terms, the result for `O=C(c1cnccn1)N1CCC2(CC1)CN(C(c1ccccc1)c1ccccc1)C2` reads 1.03%.
Regarding `NC(=O)Cn1c(=O)n(Cc2ccco2)c(=O)c2c3c(sc21)CCCCC3`, the AC50 was 11.2 µM (active).
Turning to `Cc1ccc(C2=NN(S(C)(=O)=O)C(c3cccs3)C2)cc1` (configuration not stated), the AC50 was 11.2 µM (active).
With `Cc1ccccc1OCCNc1ccc(C(F)(F)F)cc1[N+](=O)[O-]`, the AC50 was 3.55 µM (active).
Regarding `O=C1CC(c2ccc3c(c2)OCO3)Sc2nc3ccccc3n21` (configuration not stated), the AC50 was 3.16 µM (active).
In the case of `CCOC(=O)c1sc2c(c1C)c(=O)c(C(=O)OCC)cn2CC`, the “activity, negative = inhibition” value was -27.7%.
Take `C[C@H](NC[C@H](O)CP(=O)(O)CC1CCCCC1)c1ccc(Cl)c(Cl)c1`: the “activity, negative = inhibition” value is 5.16%.
Take `N#CCCn1c(=O)c(-c2cccc(C#N)c2)nc2cnc(N3CCOCC3)nc21`: the “activity, negative = inhibition” value is 13%.
In the case of `Cc1c(Cl)cccc1Nc1ccccc1C(=O)O`, the AC50 is 3.16 µM (active).
Take `Cc1cc([N+](=O)[O-])nn1CC(=O)NNC(=S)Nc1ccc(F)cc1`: the “activity, negative = inhibition” value is -30%.
`CCN(CC)CCOc1ccc2nc(N(C)C)sc2c1`: the “activity, negative = inhibition” value is -10.8%.
Same read-out and setting: the result for `CN(Cc1ccco1)c1cc(-c2cccnc2)ncn1` reads 2.79% [at 2.29 µM].
With `COC(=O)C(C(=O)OC)C(C[N+](=O)[O-])c1ccc(OC)c(OC)c1` (configuration not stated), the “activity, negative = inhibition” value was -6.55%.
Take `Cc1cccc(CNc2ncncc2-c2cccnc2)c1`: the activity, negative = inhibition was 1.46% [at 2.29 µM].
For the molecule `Cc1cc2cc3c(C)cc(=O)oc3c(C)c2o1`, the activity, negative = inhibition is -0.447% [at 25.6 µM].
As to `Cc1cccc(NC(=O)C2(c3ccccc3)CC2(Cl)Cl)c1` (configuration not stated), the AC50 is 2 µM (active).
In the case of `COCCn1c(=O)c(-c2ccccc2)nc2cnc(Oc3ccc(OC)cc3)nc21`, the AC50 was 10 µM (active).
As for `O=C(O)/C=C\C(=O)Nc1ncn[nH]1`, the activity, negative = inhibition was -8.21% [at 11.4 µM].
As to `COC(=O)/C=C\CCc1coc(/C=C\CNC(=O)OC)n1`, the activity, negative = inhibition was -17.2% [at 11.4 µM].
Same read-out and setting: in the case of `CN[C@@H]1[C@H](O[C@@H]2O[C@H](CO)[C@@H](N)[C@H](O)[C@@H]2O)O[C@H]2C[C@@H](N)[C@@H](O[C@H]3[C@@H](O)[C@H](O)[C@H](N)C[C@@H]3N)O[C@H]2[C@H]1O` it was -2.58% [at 25.6 µM]; in that of `N#Cc1cccc(-c2nccc(-n3ccnc3)n2)c1`, 5.77% [at 2.29 µM].
`COc1ccc(CO/N=C/c2c(C)[nH]c(=O)[nH]c2=O)cc1`: the “activity, negative = inhibition” value was -23.5%.
On to `CCOc1ccc(C2=Nn3c(nnc3-c3ccco3)SC2)cc1`, for which the AC50 was 2.24 µM (active).
Take `CCOC(=O)c1c(NC(=O)C2C3CCC(O3)C2C(=O)O)sc(C)c1-c1ccc(C)cc1` (configuration not stated): the “activity, negative = inhibition” value was 12.3%.
The same measure, in the same setting: in the case of `CN1CCN(c2ncc3nc(-c4ccccc4)c(=O)n(Cc4cccs4)c3n2)CC1` it was -19.8%; in that of `COC(=O)[C@@H]1CC[C@H](C)[C@@H](c2ccc(C)cc2)N1C(=O)c1ccc(/C=N\OC[C@@H](C)[C@H](OCc2ccccc2)C(C)C)cc1`, -24.2% [at 11.4 µM].
Still for that read-out and setting: the result for `CNc1cc(-c2ccccc2C)ncn1` reads 21.7% [at 2.29 µM]; that for `Cc1cc(C)nc(Nc2n[nH]c(COc3ccc4ccccc4c3)n2)n1`, -13.6%; that for `COc1ccc(-n2c(-c3ccccc3)nc(=S)c3c2CCCC3)cc1`, -24.3%.
`Cc1cc(C)n(CCCNCC(O)c2ccccc2)n1` (configuration not stated): the “activity, negative = inhibition” value is -11.4%.
Turning to `O=C1NCCCC1C(=O)Nc1ccccc1C(F)(F)F` (configuration not stated), the “activity, negative = inhibition” value is -18.4%.
The same measure, in the same setting: in the case of `O=C(CC(=O)N/N=C\c1c(Cl)cccc1Cl)NCc1ccccc1` it was -20.1%.
Consider `COc1ccc(Nc2ncc(C(=O)N3CCN(c4ccc(F)cc4)CC3)c3ccccc23)cc1`, for which the AC50 was 2.24 µM (active).
`O=C1Nc2ccccc2C1=Nc1ccc(S(=O)(=O)Nc2nccs2)cc1`: the activity, negative = inhibition was 8.43% [at 11.4 µM].
`O=C(CN(Cc1ccco1)C(=O)c1cccc(Cl)c1)Nc1c(Cl)cc(Cl)cc1Cl`: the AC50 was 11.2 µM (active).
Same read-out and setting: in the case of `COc1ccc(CCNc2cc(-c3ccccc3)nc3ncnn23)cc1` it was 5.62 µM (active); in that of `C#CCOC(=O)Nc1ccc(=O)n(Cc2c(Cl)cccc2Cl)c1`, 1.58 µM (active).
On the same count and under the same terms, the result for `CCn1c(=O)cc(OCC(=O)Nc2cccnc2)c2ccccc21` reads 15.8 µM (active).
As to `CN(C)c1ncc2ncc(=O)n(CCc3ccccc3)c2n1`, the AC50 is 6.31 µM (active).
Still for that read-out and setting: the result for `FC(F)(F)c1cc(-c2ccco2)nc(NCCc2ccccc2)n1` reads 1.41 µM (active).
As for `NCCNCC1CCNCC1`, the activity, negative = inhibition was 9.94% [at 11.4 µM].
Regarding `O=C1NCCc2c1[nH]c1ccccc21`, the “activity, negative = inhibition” value was -6.41%.
Regarding `CC(=O)N[C@@H](c1ccccc1)[C@]1(C)C[C@H]1[C@@H](C)C(=O)Nc1ccc2ccccc2c1`, the AC50 is 6.31 µM (active).
For the molecule `O=c1cnc2cnc(Oc3cccc(Cl)c3)nc2n1C1CC1`, the AC50 was 6.31 µM (active).
As for `Cc1ccc(S(=O)(=O)N2CCN(S(C)(=O)=O)C2)cc1`, the “activity, negative = inhibition” value was -15.6%.
In the case of `CCOc1cccc(C2C(C(=O)c3ccc(C)o3)=C(O)C(=O)N2Cc2ccncc2)c1` (configuration not stated), the AC50 is 12.6 µM (active).
As to `COC(=O)c1c(C)oc2ccc(N(C(=O)c3ccncc3)S(=O)(=O)c3ccccc3)cc12`, the AC50 is 2.51 µM (active).
On to `CC(C)NC1(C(N)=O)CCN(Cc2ccccc2)CC1`, for which the activity, negative = inhibition is -5.53% [at 11.4 µM].
On the same count and under the same terms, in the case of `CCCc1c(-c2ccc(O)cc2)nn(-c2ccc(O)cc2)c1-c1ccc(O)cc1` it was 19.1%; in that of `CSc1nc2c(c(C(F)(F)F)n1)CC(C)CC2` (configuration not stated), 14.4%; in that of `N#Cc1cccc(-c2cncnc2NCc2ccccc2)c1`, -4.42% [at 2.29 µM].
The same measure, in the same setting: the result for `CC(=O)c1cc2c(cc1NC(=O)CCCC(=O)O)OCO2` reads 0.864%.
With `CCOC(OCC)P(=O)(O)CCCNCc1ccc(Cl)c(Cl)c1`, the “activity, negative = inhibition” value is 6.63%.
On to `O=C1C=C(Nc2ccc(Cl)cc2)CC(c2ccc(Cl)cc2)C1` (configuration not stated), for which the AC50 is 10 µM (active).
With `CC(C)COP(=O)(OCC(C)C)C(O)c1ccccc1F` (configuration not stated), the “activity, negative = inhibition” value is -25%.
The same measure, in the same setting: in the case of `N=C(N)c1ccc(N=Nc2c(O)ccc3c2[nH]c2ccccc23)cc1` it was -5.45% [at 11.4 µM].
Still for that read-out and setting: the result for `COc1ccc(CNc2cc(-c3ccccc3CN(C)C)ncn2)c(OC)c1` reads 4.22% [at 2.29 µM]; that for `c1ccc(CNc2cc(-c3ccoc3)ncn2)cc1`, -12.4% [at 2.29 µM].
Turning to `O=c1n(-c2ccccc2)c(=O)n2n1CC[C@H]1/C(=N\OC[C@@H](O)COCc3ccco3)[C@H]3O[C@@H]3[C@@H](O)[C@@H]12`, the activity, negative = inhibition is 19.1% [at 11.4 µM] and 17% [at 11.4 µM].
Regarding `COc1cccc(Cn2c(=O)cnc3cnc(Nc4cccc(OC)c4)nc32)c1`, the AC50 was 2 µM (active).
In the case of `CCC/C=C(\CCC)C(NS(=O)(=O)c1cccs1)c1ccc(C(=O)OC)cc1` (configuration not stated), the AC50 is 2 µM (active).
For the molecule `COc1cccc(NC(=S)N(CCc2nc3cc(C)c(C)cc3[nH]2)Cc2cccnc2)c1`, the AC50 was 5.01 µM (active).
Take `Cc1ccc(N(Cc2ccccc2)Cc2ccccc2)cc1`: the activity, negative = inhibition is -16.6% [at 11.4 µM].
On the same count and under the same terms, the result for `Cc1ccc(S(=O)(=O)NC(=O)OC23COCN2COC3)cc1` reads -0.0498% [at 11.4 µM].
Same read-out and setting: the result for `Nc1nc(-c2cccs2)cs1` reads -11.3%; that for `COc1ncc2nc(-c3ccccc3)c(=O)n(C)c2n1`, -14.7%.
`CCCCOc1ccc(/C=C/C(=O)NCCc2nc3ccccc3[nH]2)cc1`: the AC50 was 6.31 µM (active).
`CN1CCN(c2ccc([N+](=O)[O-])cc2NC(=O)c2ccccc2Cl)CC1`: the “activity, negative = inhibition” value was -17%.
The same measure, in the same setting: the result for `Nc1ncnc2c([C@@H]3O[C@@H](CO)[C@H](O)[C@@H]3O)nsc12` reads -6.07% [at 11.4 µM].
